Test results from the supplement of paper PMC10849652.
About 7,900 targets were measured; listed, in parts, are those with a hit and a random draw of the rest. About 0.6% of all pairs of compound and target were hits. Values without a mark were called inactive.

Key:
Test in all cases: log2 fold change, soluble protein after heating vs DMSO (PISA); higher = thermal stabilisation; K562 cells, 10 uM, 30 min; active = over 0.2 and 3.5 SD of the protein, either way, in both replicates (recomputed)
[1] = compound: COC1=CC=C(C=C1)CN2C=CC3=C2C=C(C=C3)C(=O)NO
In short: (§1)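 Soluble protein was defined as the supernatant after 21,000xg for 90 min. It came from K562 cells at 2×10^6 cells/mL given 10 μM compound for 30 min, heated in aliquots for 3 min across 48°C-58°C, pooled, and extracted in PBS with 0.5% NP-40 at 4°C, and was quantified by TMTpro 16plex LC-MS/MS with equalised channel sums. Thermal stability against control samples, from duplicates, is reported as log2 fold change.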

[2] = compound: CON(C)C(=O)N1N=C(c2cc(F)ccc2F)S[C@@]1(CCCN)c1ccccc1 [filanesib]
In short: as §1

[3] = compound: CO[C@H]1C[C@@H]2CC[C@@H](C)[C@@](O)(O2)C(=O)C(=O)N2CCCC[C@H]2C(=O)O[C@H]([C@H](C)C[C@@H]2CC[C@H](n3cnnn3)[C@H](OC)C2)CC(=O)[C@H](C)/C=C(\C)[C@@H](O)[C@@H](OC)C(=O)[C@H](C)C[C@H](C)/C=C/C=C/C=C/1C [zotarolimus]
In short: as §1

[4] = compound: COc1cc(C(=O)O)ccc1NC(=O)[C@@H]1N[C@@H](CC(C)(C)C)[C@](C#N)(c2ccc(Cl)cc2F)[C@H]1c1cccc(Cl)c1F [idasanutlin]
In short: as §1

[5] = compound: COc1cc(Nc2ncc3c(n2)-c2ccc(Cl)cc2C(c2c(F)cccc2OC)=NC3)ccc1C(=O)O [alisertib]
In short: as §1

[6] = compound: COc1cc2nc(-c3cc(F)ccc3O)nc(N[C@@H]3CNC[C@H]3C(C)(C)O)c2cc1OC
In short: as §1

[7] = compound: COc1cccc2cc(-c3nc([C@H]4CC[C@H](C(=O)O)CC4)n4ncnc(N)c34)[nH]c12
In short: as §1

[8] = compound: CS(=O)(=O)CCNCc1ccc(-c2ccc3ncnc(Nc4ccc(OCc5cccc(F)c5)c(Cl)c4)c3c2)o1 [lapatinib]
In short: as §1

[9] = compound: CS(=O)(=O)N1CCN(Cc2cc3nc(-c4cccc5[nH]ncc45)nc(N4CCOCC4)c3s2)CC1 [pictilisib]
In short: as §1

[10] = compound: COc1cc2ncnc(Nc3ccc(F)c(Cl)c3)c2cc1OCCCN1CCOCC1 [gefitinib]
In short: as §1

Chain of UniProt Q92664 (Q92664 whole entry, looked up): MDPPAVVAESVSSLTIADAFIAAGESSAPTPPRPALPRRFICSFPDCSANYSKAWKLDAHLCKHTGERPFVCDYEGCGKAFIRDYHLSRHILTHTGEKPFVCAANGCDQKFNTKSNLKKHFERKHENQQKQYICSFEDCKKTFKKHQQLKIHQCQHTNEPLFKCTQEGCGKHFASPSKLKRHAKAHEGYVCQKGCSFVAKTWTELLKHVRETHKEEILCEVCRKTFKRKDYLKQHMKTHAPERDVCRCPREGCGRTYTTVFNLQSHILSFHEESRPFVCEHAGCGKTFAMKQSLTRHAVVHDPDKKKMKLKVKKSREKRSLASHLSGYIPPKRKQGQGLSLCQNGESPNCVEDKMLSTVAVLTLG
Chain of UniProt Q9BVP2 (Q9BVP2 whole entry, looked up): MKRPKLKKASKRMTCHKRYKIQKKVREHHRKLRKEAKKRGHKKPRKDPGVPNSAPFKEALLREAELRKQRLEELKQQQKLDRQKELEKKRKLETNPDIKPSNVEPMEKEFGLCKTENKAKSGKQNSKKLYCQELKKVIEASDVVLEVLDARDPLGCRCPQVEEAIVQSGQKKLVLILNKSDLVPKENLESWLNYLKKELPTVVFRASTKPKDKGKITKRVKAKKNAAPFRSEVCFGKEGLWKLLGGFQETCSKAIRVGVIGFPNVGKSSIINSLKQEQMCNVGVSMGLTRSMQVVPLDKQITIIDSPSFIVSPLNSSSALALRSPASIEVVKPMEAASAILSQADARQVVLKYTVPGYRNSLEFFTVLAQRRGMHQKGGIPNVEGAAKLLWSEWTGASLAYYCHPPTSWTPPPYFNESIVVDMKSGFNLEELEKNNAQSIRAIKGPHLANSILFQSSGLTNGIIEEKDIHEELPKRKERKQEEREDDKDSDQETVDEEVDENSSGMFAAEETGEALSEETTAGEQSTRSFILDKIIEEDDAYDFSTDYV
Chain of UniProt Q04446 (Q04446 whole entry, looked up): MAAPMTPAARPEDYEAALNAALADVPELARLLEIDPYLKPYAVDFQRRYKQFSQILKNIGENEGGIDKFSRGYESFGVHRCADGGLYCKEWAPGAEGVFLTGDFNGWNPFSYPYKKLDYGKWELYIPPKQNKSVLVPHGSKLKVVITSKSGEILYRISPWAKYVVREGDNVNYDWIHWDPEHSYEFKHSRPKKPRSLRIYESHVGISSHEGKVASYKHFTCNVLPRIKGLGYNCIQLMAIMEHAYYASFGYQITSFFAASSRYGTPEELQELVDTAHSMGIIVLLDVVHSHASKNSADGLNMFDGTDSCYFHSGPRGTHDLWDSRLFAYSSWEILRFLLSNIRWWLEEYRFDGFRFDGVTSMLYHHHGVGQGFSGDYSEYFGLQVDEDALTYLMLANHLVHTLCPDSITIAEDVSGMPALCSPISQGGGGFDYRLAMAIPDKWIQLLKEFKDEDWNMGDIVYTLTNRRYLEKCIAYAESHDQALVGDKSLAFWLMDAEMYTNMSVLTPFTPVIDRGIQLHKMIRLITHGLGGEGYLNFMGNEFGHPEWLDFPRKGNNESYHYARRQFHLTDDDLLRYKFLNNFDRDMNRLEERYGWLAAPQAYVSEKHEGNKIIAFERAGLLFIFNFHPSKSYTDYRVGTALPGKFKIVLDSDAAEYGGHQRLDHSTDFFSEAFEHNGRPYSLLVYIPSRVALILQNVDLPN
Chain of UniProt Q9H4G4 (Q9H4G4 whole entry, looked up): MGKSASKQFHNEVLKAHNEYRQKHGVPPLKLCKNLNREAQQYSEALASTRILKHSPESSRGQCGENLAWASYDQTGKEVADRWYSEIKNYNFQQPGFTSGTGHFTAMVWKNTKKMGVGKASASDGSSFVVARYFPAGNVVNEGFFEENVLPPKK
Chain of UniProt P30711 (P30711 whole entry, looked up): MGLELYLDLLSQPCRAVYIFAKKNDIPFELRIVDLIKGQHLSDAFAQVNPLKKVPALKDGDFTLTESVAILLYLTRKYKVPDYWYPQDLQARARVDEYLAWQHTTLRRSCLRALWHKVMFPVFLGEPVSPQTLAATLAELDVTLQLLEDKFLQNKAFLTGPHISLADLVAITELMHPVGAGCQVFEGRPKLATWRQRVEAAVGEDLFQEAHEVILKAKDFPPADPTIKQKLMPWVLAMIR
Chain of UniProt O76003 (O76003 whole entry, looked up): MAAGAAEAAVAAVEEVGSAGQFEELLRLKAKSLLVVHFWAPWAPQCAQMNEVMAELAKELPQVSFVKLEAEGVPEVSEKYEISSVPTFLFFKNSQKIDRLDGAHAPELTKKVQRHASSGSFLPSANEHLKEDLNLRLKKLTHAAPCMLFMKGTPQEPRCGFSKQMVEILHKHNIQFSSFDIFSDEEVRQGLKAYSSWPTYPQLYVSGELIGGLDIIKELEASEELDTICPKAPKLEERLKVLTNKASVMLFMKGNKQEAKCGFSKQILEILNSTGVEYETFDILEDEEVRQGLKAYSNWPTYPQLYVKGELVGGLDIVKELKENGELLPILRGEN
Chain of UniProt P49840 (P49840 whole entry, looked up): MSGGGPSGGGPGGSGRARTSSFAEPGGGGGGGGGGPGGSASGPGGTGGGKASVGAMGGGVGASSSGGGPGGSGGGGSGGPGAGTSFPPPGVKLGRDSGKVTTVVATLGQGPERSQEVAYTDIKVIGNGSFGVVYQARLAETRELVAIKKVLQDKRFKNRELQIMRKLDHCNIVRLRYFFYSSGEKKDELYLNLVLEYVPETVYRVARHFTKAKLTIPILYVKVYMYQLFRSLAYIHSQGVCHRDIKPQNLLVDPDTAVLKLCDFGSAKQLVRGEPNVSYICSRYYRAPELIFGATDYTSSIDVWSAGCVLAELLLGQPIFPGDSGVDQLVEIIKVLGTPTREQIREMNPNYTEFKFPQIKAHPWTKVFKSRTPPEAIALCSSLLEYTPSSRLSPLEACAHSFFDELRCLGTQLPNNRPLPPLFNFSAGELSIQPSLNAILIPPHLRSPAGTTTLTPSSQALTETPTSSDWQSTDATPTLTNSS
Chain of UniProt P39748 (P39748 whole entry, looked up): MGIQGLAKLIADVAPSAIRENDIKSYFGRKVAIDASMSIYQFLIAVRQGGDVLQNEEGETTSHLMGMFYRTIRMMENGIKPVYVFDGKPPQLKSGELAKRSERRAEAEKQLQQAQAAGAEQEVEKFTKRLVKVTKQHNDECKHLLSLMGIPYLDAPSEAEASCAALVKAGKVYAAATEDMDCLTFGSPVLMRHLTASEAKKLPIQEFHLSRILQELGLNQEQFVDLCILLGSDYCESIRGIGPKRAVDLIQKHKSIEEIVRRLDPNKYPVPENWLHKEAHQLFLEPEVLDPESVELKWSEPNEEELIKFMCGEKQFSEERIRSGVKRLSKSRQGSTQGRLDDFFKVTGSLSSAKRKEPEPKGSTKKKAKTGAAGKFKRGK
Chain of UniProt Q96I24 (Q96I24 whole entry, looked up): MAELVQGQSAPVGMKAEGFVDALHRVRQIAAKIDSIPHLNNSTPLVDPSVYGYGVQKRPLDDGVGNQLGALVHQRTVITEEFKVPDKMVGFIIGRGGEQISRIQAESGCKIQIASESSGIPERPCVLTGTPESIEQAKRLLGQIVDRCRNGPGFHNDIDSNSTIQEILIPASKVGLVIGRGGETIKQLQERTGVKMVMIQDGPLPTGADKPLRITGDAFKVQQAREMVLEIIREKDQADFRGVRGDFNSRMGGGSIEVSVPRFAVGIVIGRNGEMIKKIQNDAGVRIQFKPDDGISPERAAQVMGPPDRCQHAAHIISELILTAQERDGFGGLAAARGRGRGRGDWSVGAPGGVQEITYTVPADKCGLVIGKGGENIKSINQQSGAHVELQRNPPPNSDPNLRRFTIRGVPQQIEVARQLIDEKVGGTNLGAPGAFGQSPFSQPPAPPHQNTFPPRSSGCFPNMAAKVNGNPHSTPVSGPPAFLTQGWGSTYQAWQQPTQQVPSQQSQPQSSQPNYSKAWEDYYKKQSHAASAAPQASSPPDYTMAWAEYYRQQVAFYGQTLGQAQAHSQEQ
Chain of UniProt I6L899 (I6L899 whole entry, looked up): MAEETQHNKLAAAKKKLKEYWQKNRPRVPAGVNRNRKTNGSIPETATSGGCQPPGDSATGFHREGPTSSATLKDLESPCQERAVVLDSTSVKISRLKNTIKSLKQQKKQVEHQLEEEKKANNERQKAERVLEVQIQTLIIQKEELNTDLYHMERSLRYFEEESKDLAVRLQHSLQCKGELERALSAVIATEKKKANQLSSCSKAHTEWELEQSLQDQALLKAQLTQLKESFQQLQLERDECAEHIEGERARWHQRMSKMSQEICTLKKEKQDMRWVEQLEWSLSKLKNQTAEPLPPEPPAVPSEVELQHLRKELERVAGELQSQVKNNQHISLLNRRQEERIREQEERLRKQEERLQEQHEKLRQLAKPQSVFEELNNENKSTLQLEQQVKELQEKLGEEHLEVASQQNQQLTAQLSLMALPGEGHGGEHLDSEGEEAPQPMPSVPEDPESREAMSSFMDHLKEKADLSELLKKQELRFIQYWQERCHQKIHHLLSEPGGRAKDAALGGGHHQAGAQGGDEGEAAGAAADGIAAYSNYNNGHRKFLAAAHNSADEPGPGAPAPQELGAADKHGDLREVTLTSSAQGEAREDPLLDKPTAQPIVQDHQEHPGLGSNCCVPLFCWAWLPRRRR
Chain of UniProt Q00403 (Q00403 whole entry, looked up): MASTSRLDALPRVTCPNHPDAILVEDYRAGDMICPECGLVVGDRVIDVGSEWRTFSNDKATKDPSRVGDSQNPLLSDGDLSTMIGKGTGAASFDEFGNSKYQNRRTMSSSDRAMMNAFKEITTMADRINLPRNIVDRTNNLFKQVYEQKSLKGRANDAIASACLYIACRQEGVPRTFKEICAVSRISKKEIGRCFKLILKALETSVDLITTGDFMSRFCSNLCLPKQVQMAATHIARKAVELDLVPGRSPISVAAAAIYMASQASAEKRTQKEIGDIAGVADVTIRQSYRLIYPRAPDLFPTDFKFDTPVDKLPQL
Chain of UniProt P0CL80 (P0CL80 whole entry, looked up): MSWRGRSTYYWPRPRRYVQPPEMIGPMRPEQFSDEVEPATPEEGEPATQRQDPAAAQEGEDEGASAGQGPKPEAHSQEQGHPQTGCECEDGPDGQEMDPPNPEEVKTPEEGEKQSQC

Row | Target | log2 fold change [1] | log2 fold change [2] | log2 fold change [3] | log2 fold change [4] | log2 fold change [5] | log2 fold change [6] | log2 fold change [7] | log2 fold change [8] | log2 fold change [9] | log2 fold change [10]
1 | GLIPR2 (UniProt Q9H4G4) | 0 | -0.147 | 0.024 | 0.096 | -0.031 | -0.239 | -0.036 | 0.103 | -0.011 | 
2 | IFI30 (UniProt P13284) | 0.04 | 0.061 | 0.06 | 0.027 | -0.11 | -0.133 | 0.01 | 0.147 | -0.02 | -0.035
3 | GAGE12F (UniProt P0CL80) | -0.007 | 0.02 | -0.054 | 0.055 | -0.312 | -0.02 | 0.123 | -0.028 | 0.108 | -0.03
4 | GNL1 (UniProt P36915) | 0.047 | -0.066 | 0.049 | -0.056 | -0.107 | 0.039 | 0.061 | 0.011 | 0.04 | 0.031
5 | GTF2E2 (UniProt P29084) | -0.014 | 0.034 | 0.027 | -0.03 | -0.027 | 0 | -0.056 | 0.022 | 0.031 | 0.009
6 | GLRX3 (UniProt O76003) | 0.005 | -0.056 | 0.056 | -0.001 | -0.063 | 0.012 | -0.018 | 0.062 | -0.003 | -0.009
7 | IFT80 isoform 3 (UniProt Q9P2H3) | -0.128 | -0.043 | 0.003 | -0.066 | -0.039 | 0.01 | 0.04 | -0.038 | 0.034 | -0.07
8 | GTPBP6 (UniProt O43824) | -0.105 | 0.049 | 0.061 | 0.018 | -0.217 |  | 0 |  | -0.012 | -0.146
9 | GSK3A (UniProt P49840) | -0.028 | -0.087 | -0.029 | -0.107 | 0.051 | 0.088 | 0.045 | -0.016 | 0.188 | -0.008
10 | FIBP (UniProt O43427) | 0.083 | -0.051 | -0.047 | 0.03 | 0.016 | 0.042 | -0.084 | 0.008 | 0.185 | 
11 | GLA (UniProt P06280) | 0.033 | -0.048 | -0.003 | 0.06 | -0.089 | 0.018 | 0.01 | -0.026 | -0.06 | -0.011
12 | GTF3A (UniProt Q92664) | 0.092 | -0.138 | 0.067 | -0.018 | 0.014 | -0.225 | -0.006 | 0.099 | -0.042 | -0.139
13 | FUBP3 (UniProt Q96I24) | 0.129 | 0.055 | -0.072 | 0.049 | 0.034 | 0.165 | 0.009 | 0.006 | -0.062 | -0.049
14 | GAB2 (UniProt Q9UQC2) | 0.044 | -0.053 | -0.145 | 0.084 | 0.007 | -0.526 | -0.236 | 0.033 | -0.348 | 
15 | GLYR1 (UniProt Q49A26) | -0.024 | 0.125 | -0.04 | 0 | 0.071 | -0.092 | -0.07 | 0.169 | -0.228 | 0.113
16 | FEN1 (UniProt P39748) | 0.06 | -0.215 | 0.027 | -0.099 | 0.019 | 0.039 | 0.096 | -0.098 | -0.005 | -0.029

Row | Target | log2 fold change [1] | log2 fold change [2] | log2 fold change [3] | log2 fold change [4] | log2 fold change [5] | log2 fold change [6] | log2 fold change [7] | log2 fold change [8] | log2 fold change [9] | log2 fold change [10]
17 | GTF2B (UniProt Q00403) | 0.046 | -0.018 | 0.054 | -0.085 | -0.037 | -0.001 | -0.006 | -0.047 | -0.025 | 0.02
18 | GPD1 (UniProt P21695) |  | -0.083 | 0.022 | -0.289 | 0.077 | -0.051 | 0.111 | 0.015 | 0.203 | 0.368
19 | ICMT (UniProt O60725) | -0.083 | -0.189 |  | -0.029 | -0.046 | -0.112 | 0.085 | 0.206 |  | 0.154
20 | FUNDC1 (UniProt Q8IVP5) |  | -0.193 |  |  | 0.011 | -0.138 | 0.172 | 0.101 |  | 
21 | FAT2 (UniProt Q9NYQ8) | 0.247 |  | 0.104 |  | 0.208 | 0.031 | -0.024 | -0.089 | -0.497 | 
22 | GNL3 (UniProt Q9BVP2) |  | -0.038 | -0.012 | -0.212 | -0.12 |  | 0.071 |  | 0.061 | 0.067
23 | GPS2 (UniProt Q13227) | -0.108 | 0.018 |  |  | -0.067 | 0.135 | 0.152 | -0.044 |  | 0.008
24 | FBXO9 (UniProt Q9UK97) | 0.124 |  | -0.027 |  | 0.466 (active) | -0.169 | 0.077 | 0.012 | 0.036 | 0.007
25 | HAUS4 (UniProt Q9H6D7) |  | 0.245 | 0.05 | 0.126 | -0.103 | 0.024 | 0.323 | -0.038 | -0.162 | -0.086
26 | GBE1 (UniProt Q04446) | 0.048 |  | 0.045 | 0.002 | 0.019 | -0.168 | -0.102 | -0.022 |  | 
27 | H3-3A (UniProt P84243) |  | -0.187 | 0.009 |  | 0.098 | 0.179 | -0.062 | -0.042 |  | 0.035
28 | GSTT1 (UniProt P30711) | 0.014 |  | 0.07 | 0 | -0.118 | -0.015 | 0.029 | 0.003 | 0.027 | 0.023
29 | HNRNPK isoform 3 (UniProt P61978) | -0.025 | 0.077 |  |  | -0.063 |  | 0.005 |  | 0.057 | -0.066
30 | FMR1 (UniProt Q06787) | -0.3 | 0.219 | 0.005 |  | -0.023 | 0.286 | 0.322 | -0.027 | 0.036 | 
31 | GOLGA8R (UniProt I6L899) | 0.591 (active) |  | -0.027 | 0.022 |  | 0.345 |  | -0.093 | 0.01 | 
32 | GSE1 (UniProt Q14687) |  |  | -0.063 |  |  |  |  |  |  | 0.224
